G9a inh = inhibitors of human histone lysine methyltransferase G9a; Q96KQ7; G9a H3K9 monomethylation, AlphaScreen, 2 h; Potency, µM (doses to about 102 µM), for inactives: at the highest dose activity, negative = inhibition, actives largely listed as inhibitors; 350,000 compounds, 8.8% hits; AID 504332; note: potency is the fitted concentration of half-maximal effect; % is set by controls: 0 for no effect and ±100 for the full control effect; nearly all actives have a fitted effect of over 75% in size
Target sequence (Q96KQ7 913-1193 limits assumed): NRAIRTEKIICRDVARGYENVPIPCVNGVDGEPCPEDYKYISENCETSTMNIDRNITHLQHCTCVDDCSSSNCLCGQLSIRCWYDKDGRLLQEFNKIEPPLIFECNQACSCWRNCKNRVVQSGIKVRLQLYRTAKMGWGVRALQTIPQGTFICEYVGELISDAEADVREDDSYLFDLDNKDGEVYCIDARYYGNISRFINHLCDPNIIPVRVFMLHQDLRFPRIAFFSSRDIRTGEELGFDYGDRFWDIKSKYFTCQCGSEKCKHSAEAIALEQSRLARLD
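G9a (20 nM) was preincubated 15 min with compound, then reacted 2 h at room temperature with 500 nM biotin-H3K9 peptide and 20 µM SAM. Monomethyl-H3K9 detected by AlphaScreen using anti-H3K9me1 antibody.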
CtBP-E1A blk = blocks the CtBP interaction with E1A. 340,000 compounds, 0.49% hits. activity change, % (no concentration beside the values). AlphaScreen GST-E1A/His-CtBP binding, 1536-well; hits give low values; in the data active = activity change below about -65%; inconclusive = mostly about -30% to -63%; note: % is set by controls: 0 for no effect and ±100 for the full control effect
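In 5 uL wells, 23 nL compound meets equimolar GST-E1A and His-CtBP (5X stock 125 nM each) for 2 h, 37 °C. Beads (5X, 50 ug/mL) then 1 h, 37 °C, dark.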
Six1-Eya2 inh = Six1/Eya2 interaction inhibition; Q15475+O00167; AlphaScreen GST-Six1/His-Eya2 binding, biochemical; hits give low values; activity change, % (test concentration not listed); 360,000 compounds, 0.56% hits; AID 651725; in the data active = activity change below about -65%; inconclusive = mostly about -30% to -63%; note: % is set by controls: 0 for no effect and ±100 for the full control effect
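GST-Six1 + His-Eya2 (5X stock: 250/500 nM); Tris pH 8.0, 300 mM NaCl, 0.05% BSA, 0.02% Tween 20; GSH donor/Ni acceptor beads; 1 h 37 °C dark; AlphaScreen readout.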
BAZ2B block = blocks human BAZ2B. AID 504333. 360,000 compounds, 4.4% hits. AlphaScreen BAZ2B-H3K14Ac peptide displacement. Potency, µM (series often up to 114 µM), for inactives: at the top dose activity change, negative = inhibition, hits mostly inhibitors. Q9UIF8; note: potency is the fitted concentration of half-maximal effect; % is set by controls: 0 for no effect and ±100 for the full control effect; nearly all actives have a fitted effect of over 60% in size
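AlphaScreen luminescence quantifies BAZ2B engagement of H3K14Ac peptide; the protein and biotinylated peptide are both at 50 nM final, buffer PBS pH 7.4 with 0.01% Tween-20, all steps at room temperature.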
JMJD2A Tudor inh = blocks the human JMJD2A Tudor domain; AlphaScreen JMJD2A-Tudor / H3K4me3 peptide binding; Potency, µM (doses to about 114 µM), for the others: at the top dose activity change, negative = inhibition, actives largely listed as inhibitors; O75164; 390,000 compounds, 4.4% hits; note: potency is the fitted concentration of half-maximal effect; % is set by controls: 0 for no effect and ±100 for the full control effect; nearly all actives have a fitted effect of over 50% in size
HP1b chromo inh = blocks HP1-beta chromodomain binding to methylated histone tails; P83916; AlphaScreen HP1-beta / biotin-H3K9me3 peptide binding; Potency, µM (highest dose often 114 µM), without a hit: at the highest dose activity change, negative = inhibition, most hits filed as inhibitors; 390,000 compounds, 0.56% hits; note: potency is the fitted concentration of half-maximal effect; nearly all actives have a fitted effect of over 70% in size
Target sequence (P83916 whole entry, looked up): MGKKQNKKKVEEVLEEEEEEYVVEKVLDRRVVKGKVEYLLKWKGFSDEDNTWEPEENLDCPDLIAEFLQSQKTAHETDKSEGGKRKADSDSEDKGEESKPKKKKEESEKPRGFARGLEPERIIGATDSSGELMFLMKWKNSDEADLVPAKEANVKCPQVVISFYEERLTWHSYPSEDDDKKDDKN
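AlphaScreen: HP1-beta (50 nM) preformed 30 min with biotin-H3(1-18)K9me3 peptide (50 nM) in PBS pH 7.4, 0.01% Tween-20. Compound added for 30 min at RT, then streptavidin donor/nickel chelate acceptor beads (10 ug/mL) for 30 min.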
Starred values were filed as active, the others as inactive; [ ] = dose if it differs, or a comment. A selection: hits, their analogues and other compounds. The true share with any hit is near 10%. Unless noted, calls come from the whole dose curve; as a rule, active = well fitted inhibition curve with a large enough effect; inconclusive = small, poorly fitted or top-dose-only effect; inactive = no such curve, though single readings can be large or run the other way.

Screening COc1cc(C(c2nnnn2C2CCCC2)N2CCN(C)CC2)cc(OC)c1OC (stereo unspecified) returned G9a inh -15%[59 µM], CtBP-E1A blk -3, Six1-Eya2 inh 19, BAZ2B block inconclusive, JMJD2A Tudor inh -26% and HP1b chromo inh 13%.
`CC1CCc2c(sc(NC(=O)c3cc(-c4ccc(F)cc4)on3)c2C(N)=O)C1` (stereo unspecified) gave G9a inh -4%[59 µM], BAZ2B block 2%, JMJD2A Tudor inh -7% and HP1b chromo inh 13%.
Screening Cc1c(C(=O)N(Cc2ccccc2)C2CCS(=O)(=O)C2)oc2ccccc12 (stereo unspecified) returned G9a inh 3%, CtBP-E1A blk -7, Six1-Eya2 inh -2, BAZ2B block -8%, JMJD2A Tudor inh -23% and HP1b chromo inh 19%.
For CNC(=O)[C@H]1O[C@@H](n2cnc3c(NCc4ccc(N)cc4)ncnc32)[C@H](O)[C@@H]1O the results were G9a inh 15%[59 µM].
CC(=O)c1ccccc1S(=O)(=O)N1CCN(c2nc(-c3cccs3)nc3ccccc23)CC1 was read as JMJD2A Tudor inh -28% and HP1b chromo inh 16%.
COc1cc(/C=C/C(=O)OCC(=O)NCc2ccco2)ccc1OC(F)F was read as G9a inh 40µM*, CtBP-E1A blk -4, Six1-Eya2 inh 0, BAZ2B block -27%, JMJD2A Tudor inh -17% and HP1b chromo inh 3%.
Screening Nc1ccc(S(=O)(=O)Nc2nccc(/C=C/c3ccc(Cl)cc3)n2)cc1 returned G9a inh 14%, CtBP-E1A blk -76*, Six1-Eya2 inh inconclusive, BAZ2B block -15%, JMJD2A Tudor inh -8% and HP1b chromo inh -7%.
For COc1cccc(NCc2nnc3n2CCCCC3)c1 the results were G9a inh -23%[59 µM], BAZ2B block 0%, JMJD2A Tudor inh 7% and HP1b chromo inh 24%[57 µM].
`CCc1ccccc1NNC(=O)c1sccc1Cl` gave JMJD2A Tudor inh -24% and HP1b chromo inh 37%.
COc1ccc(CC(=O)Nc2nc(-c3ccncc3)cs2)cc1 was read as G9a inh 40µM*, CtBP-E1A blk 1, Six1-Eya2 inh 5, BAZ2B block -14%, JMJD2A Tudor inh -18% and HP1b chromo inh 25%.
Screening COC(=O)C1=C(C)N(C(C)C)C(=O)C1(NC(=O)c1ccc(C(C)(C)C)cc1)C(F)(F)F (stereo unspecified) returned G9a inh -4%[59 µM], BAZ2B block -17%, JMJD2A Tudor inh -16% and HP1b chromo inh 22%.
O=C(CSc1nc2[nH]ncc2c(=O)[nH]1)Nc1cccc(Cl)c1 was read as G9a inh inconclusive, CtBP-E1A blk -1, Six1-Eya2 inh -10, BAZ2B block -20%, JMJD2A Tudor inh -1% and HP1b chromo inh 37%.
For CN(C)C(CNC(=O)c1cc(S(=O)(=O)N2CCOCC2)ccc1F)c1cccs1 (stereo unspecified) the results were Six1-Eya2 inh -4, JMJD2A Tudor inh 0% and HP1b chromo inh 38%.
COc1ccc(C2C(C(C)=O)=C(O)C(=O)N2CCCn2ccnc2)cc1OC (stereo unspecified) was read as G9a inh 50µM*, CtBP-E1A blk 2, Six1-Eya2 inh 10, BAZ2B block inconclusive, JMJD2A Tudor inh -10% and HP1b chromo inh 25%.
For CCOC(=O)CN1C(=O)S/C(=C/c2ccc3c(c2)n(C)c(=O)n3C)C1=O the results were G9a inh 5%[59 µM], CtBP-E1A blk 6, Six1-Eya2 inh 5, BAZ2B block -3%, JMJD2A Tudor inh -31% and HP1b chromo inh 7%.
`Cc1c(C(=O)NN)nn(-c2ccc(Cl)cc2)c(=O)c1C#N` gave G9a inh 45µM*, CtBP-E1A blk -6, Six1-Eya2 inh -2, BAZ2B block -11%, JMJD2A Tudor inh -25% and HP1b chromo inh 6%.
Screening O=C(CN1C(=O)C2(SCC(=O)N2c2cccc(Cl)c2)c2ccccc21)NC1CCCCC1 (stereo unspecified) returned G9a inh 0%[59 µM], BAZ2B block 4%[57.1 µM], JMJD2A Tudor inh -16% and HP1b chromo inh 25%.
Cc1ccc(C)n1-c1sc2c(c1C(=O)O)CCCC2 was read as G9a inh 45µM*, CtBP-E1A blk -1, Six1-Eya2 inh -17, BAZ2B block inconclusive, JMJD2A Tudor inh 22µM* and HP1b chromo inh inconclusive.
`Oc1ccc(Br)cc1CNc1ccccn1` gave G9a inh 23%, CtBP-E1A blk 4, Six1-Eya2 inh 0, BAZ2B block 4%, JMJD2A Tudor inh -20%[11.4 µM] and HP1b chromo inh 6%.
For O=S(=O)(Nc1cccc2ncccc12)c1cccs1 the results were G9a inh 28%[59 µM], CtBP-E1A blk -90*, Six1-Eya2 inh -92*, BAZ2B block 56µM*, JMJD2A Tudor inh 56µM* and HP1b chromo inh 31%.
For O=C(N/N=C/c1ccc(-c2ccccc2Cl)o1)c1ccccc1 the results were G9a inh 4%, CtBP-E1A blk -25, Six1-Eya2 inh inconclusive, BAZ2B block -17%, JMJD2A Tudor inh -2% and HP1b chromo inh 30%.
For NCCCC[C@@H]1NC(=O)c2cc([N+](=O)[O-])cc(F)c2NCCCC[C@@H](C(N)=O)NC(=O)[C@H](CCC(N)=O)NC1=O the results were G9a inh inconclusive, CtBP-E1A blk -23, Six1-Eya2 inh 4, BAZ2B block -3%, JMJD2A Tudor inh -18% and HP1b chromo inh 28%.
Cc1ccc(O)c(N=Nc2ccc(S(=O)(=O)N3CCOCC3)cc2)c1 was read as G9a inh -31%[12.7 µM], CtBP-E1A blk inconclusive, Six1-Eya2 inh inconclusive, BAZ2B block 8.9µM*, JMJD2A Tudor inh 14µM* and HP1b chromo inh inconclusive.
CCOC(=O)c1c(C)oc2c1c(C(c1cccnc1)N1CCOCC1)c(O)c1ccccc12 (stereo unspecified) was read as G9a inh 4µM*, CtBP-E1A blk -3, Six1-Eya2 inh -2, BAZ2B block 40µM*, JMJD2A Tudor inh 79µM* and HP1b chromo inh inconclusive.
O=C1C(c2ccc(C(F)(F)F)cc2)=C(Nc2ccc(Cl)cc2)c2ccccc21 was read as G9a inh -13%[59 µM], BAZ2B block -22%, JMJD2A Tudor inh -18% and HP1b chromo inh 4%.

Screening results (PubChem)
